The text below walks through data of article PMC4336329 (PLoS ONE, 2015).

Each structure is given as a SMILES string. In all, about 310,000 compounds went through this assay and about 14,000 (4.5%) showed an effect of 50% or more. Effects have a minus sign here. The entries come from a sample that favours strong results as a whole.
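Note: peak tail current of the secondary pulse compared with the same well before compound.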

Sequence of human ether-à-go-go-related gene (hERG) potassium channel (Q12809 whole entry, looked up): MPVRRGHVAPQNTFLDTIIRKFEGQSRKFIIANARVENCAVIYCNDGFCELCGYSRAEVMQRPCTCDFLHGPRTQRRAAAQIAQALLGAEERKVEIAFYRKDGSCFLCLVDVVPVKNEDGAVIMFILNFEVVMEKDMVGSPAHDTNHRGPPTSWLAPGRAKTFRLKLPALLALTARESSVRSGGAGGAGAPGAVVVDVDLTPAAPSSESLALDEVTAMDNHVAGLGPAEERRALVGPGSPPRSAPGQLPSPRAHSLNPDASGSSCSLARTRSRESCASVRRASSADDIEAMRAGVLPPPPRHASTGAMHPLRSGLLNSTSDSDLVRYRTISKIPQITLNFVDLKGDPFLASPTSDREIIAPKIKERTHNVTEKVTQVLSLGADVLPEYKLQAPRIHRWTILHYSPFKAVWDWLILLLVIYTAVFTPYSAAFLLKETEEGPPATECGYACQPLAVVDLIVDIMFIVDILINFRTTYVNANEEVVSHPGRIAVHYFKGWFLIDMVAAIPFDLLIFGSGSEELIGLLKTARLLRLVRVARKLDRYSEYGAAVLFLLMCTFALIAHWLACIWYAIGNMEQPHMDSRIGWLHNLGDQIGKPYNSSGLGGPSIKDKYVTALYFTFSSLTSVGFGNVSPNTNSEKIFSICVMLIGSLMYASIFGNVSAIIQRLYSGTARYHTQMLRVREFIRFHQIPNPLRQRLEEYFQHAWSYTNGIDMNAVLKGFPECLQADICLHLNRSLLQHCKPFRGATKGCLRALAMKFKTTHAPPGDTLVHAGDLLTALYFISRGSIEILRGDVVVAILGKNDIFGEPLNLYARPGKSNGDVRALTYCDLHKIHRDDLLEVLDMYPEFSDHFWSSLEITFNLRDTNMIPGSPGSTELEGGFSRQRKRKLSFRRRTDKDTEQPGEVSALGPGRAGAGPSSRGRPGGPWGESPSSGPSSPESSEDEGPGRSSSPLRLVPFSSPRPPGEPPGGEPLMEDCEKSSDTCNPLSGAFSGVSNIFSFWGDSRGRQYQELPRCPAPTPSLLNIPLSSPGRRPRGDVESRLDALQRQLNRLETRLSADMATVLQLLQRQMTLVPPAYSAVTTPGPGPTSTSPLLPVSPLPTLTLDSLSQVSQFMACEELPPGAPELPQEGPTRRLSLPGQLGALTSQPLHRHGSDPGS

The assay addresses human ether-à-go-go-related gene (hERG) potassium channel (human, UniProt Q12809). Briefly: primary screen, population patch clamp on CHO cells stably expressing hERG; higher = less effect of the substance.
For `Cc1cccnc1NC(=O)c1ccc(S(=O)(=O)N2CCC(C)CC2)cc1`, the “hERG current change (%, negative = inhibition) at 10uM” value was -12.3%.

Turning to `CC(C)(C)OC(=O)NNC(=O)NC12CC3CC(CC(C3)C1)C2`, the “hERG current change (%, negative = inhibition) at 10uM” value is recorded as -4.97%.

`CC(C)/C=C/CN1CCN(CCCc2ccccc2)C(CCO)C1` (stereo not drawn): the “hERG current change (%, negative = inhibition) at 10uM” value is -73.4%.

As for `O=[N+]([O-])c1ccc(C[n+]2cc(-c3ccc(Cl)c(Cl)c3)n3c2CCCCC3)cc1.[Br-]`, the “hERG current change (%, negative = inhibition) at 10uM” value is -15.7%.

Consider `CC(O)c1nc2ccccc2n1Cc1ccc([N+](=O)[O-])cc1` (stereo not drawn), for which the “hERG current change (%, negative = inhibition) at 10uM” value is -73.4%.

On to `Cc1ccc(C(=O)N/N=C\c2ccc(OC(=O)c3cccc(F)c3)cc2)cn1`, for which the “hERG current change (%, negative = inhibition) at 10uM” value is 11%.

Turning to `C[C@@H]1C=C(C(=O)N2CCN(Cc3ccc4c(c3)OCO4)CC2)O[C@H](OCCCCO)C1`, the “hERG current change (%, negative = inhibition) at 10uM” value is recorded as 4.01%.

For `CCSc1nc2ccccc2c(=O)n1CCc1ccc(OC)c(OC)c1`, the “hERG current change (%, negative = inhibition) at 10uM” value is given as 14.9%.

`COc1ccc(COc2ccsc2C(=O)Nc2ccc(Cl)cc2)cc1`: the “hERG current change (%, negative = inhibition) at 10uM” value is 7.17%.

Regarding `O=C(CCc1c[nH]c2ccccc12)NCc1ccco1`, the “hERG current change (%, negative = inhibition) at 10uM” value is given as 32.4%.

Take `O=C(CNC(=O)c1ccco1)OC(C(=O)c1ccccc1)c1ccccc1` (stereo not drawn): the “hERG current change (%, negative = inhibition) at 10uM” value is given as 0.438%.

For `COc1ccc(/C=N/N2CCN(c3ccncc3S(=O)(=O)N3CCCCC3)CC2)cc1`, the “hERG current change (%, negative = inhibition) at 10uM” value was 10.3%.

Take `Cc1cc(N2CCN(C)CC2)nc2ccc(NC(=S)N3CCCCCC3)cc12`: the “hERG current change (%, negative = inhibition) at 10uM” value is -67.2%.

Regarding `COCC1CCN(Cc2cn[nH]c2-c2cc(OC)c(OC)c(OC)c2)CC1`, the “hERG current change (%, negative = inhibition) at 10uM” value is recorded as -38.1%.

With `FC(F)(F)Oc1ccc(NC2=NCCCS2)cc1`, the “hERG current change (%, negative = inhibition) at 10uM” value is -24.4%.

As to `Oc1ccc(Br)cc1CNn1cnnc1`, the “hERG current change (%, negative = inhibition) at 10uM” value was 13.9%.

Turning to `COc1ccc(S(=O)(=O)NC(C)C(=O)NCc2ccncc2)cc1OC` (stereo not drawn), the “hERG current change (%, negative = inhibition) at 10uM” value was 15.7%.

On to `O=C(Nc1cccc(S(=O)(=O)N2CCCCCC2)c1)C1CCC1`, for which the “hERG current change (%, negative = inhibition) at 10uM” value is recorded as -57.4%.

As for `CCc1ccc(N/C(=N/c2nc(C)cc(C)n2)NC(C)=O)cc1`, the “hERG current change (%, negative = inhibition) at 10uM” value is recorded as -67%.

In the case of `O=C1Cc2ccccc2Sc2ccccc21`, the “hERG current change (%, negative = inhibition) at 10uM” value is recorded as 1.13%.

Turning to `Cn1c(-c2ccc(F)cc2)cnc1NCc1ccc(C#N)cc1`, the “hERG current change (%, negative = inhibition) at 10uM” value is given as -73.7%.

`Cc1cccn2c(Nc3ccccc3)c(-c3ccccn3)nc12`: the “hERG current change (%, negative = inhibition) at 10uM” value was 1.81%.

On to `C/C=C/C1=CC(=O)C[C@H](c2ccc(F)cc2)C1`, for which the “hERG current change (%, negative = inhibition) at 10uM” value is -34.3%.

As for `O=C(NCc1cccc(C(F)(F)F)c1)c1cccc(Cl)c1Cl`, the “hERG current change (%, negative = inhibition) at 10uM” value stood at 10.5%.

As for `COC(=O)CSc1nc(C2CC2)nc2ccccc12`, the “hERG current change (%, negative = inhibition) at 10uM” value is given as -11.5%.

Regarding `O=[N+]([O-])c1ccc(NCc2ccc(Cl)cc2)nc1`, the “hERG current change (%, negative = inhibition) at 10uM” value is reported as 0.977%.

Regarding `CC(NC(=O)c1ccco1)C12CC3CC(CC(C3)C1)C2` (stereo not drawn), the “hERG current change (%, negative = inhibition) at 10uM” value is on record as -50.1%.

`Cc1ccc(-c2nc(CS(=O)CC(=O)NCCCN3CC(C)CC(C)C3)c(C)o2)cc1` (stereo not drawn): the “hERG current change (%, negative = inhibition) at 10uM” value was -19.9%.

As for `Cn1c(=O)[nH]c(=O)c2c1nc(OC(=O)c1ccccc1)n2CC(O)COc1ccccc1` (stereo not drawn), the “hERG current change (%, negative = inhibition) at 10uM” value is given as 23.2%.

With `Cc1oc(-c2cccc(Cl)c2)nc1CS(=O)(=O)CC(=O)NCCN1CCCC1`, the “hERG current change (%, negative = inhibition) at 10uM” value was -0.675%.

Consider `COC(=O)c1ccc(-n2cc(-c3ccc(OC)cc3)[nH]c2=S)cc1`, for which the “hERG current change (%, negative = inhibition) at 10uM” value is given as 33.1%.

`CC(C(=O)NCc1ccc2c(c1)OCO2)N1c2cccc3cccc(c23)S1(=O)=O` (stereo not drawn): the “hERG current change (%, negative = inhibition) at 10uM” value is listed as -22.7%.

In the case of `COc1ccc(C2CC(c3ccccc3)Nc3nc(NS(C)(=O)=O)nn32)cc1` (stereo not drawn), the “hERG current change (%, negative = inhibition) at 10uM” value is 7.1%.

As for `CCOCCCNC(=O)c1cc(-c2cccnc2)nc2ccc(S(=O)(=O)N3CCC(C)CC3)cc12`, the “hERG current change (%, negative = inhibition) at 10uM” value was 12.9%.

In the case of `O=c1c2ccccc2[nH]c(=S)n1CCN1CCN(Cc2ccccc2)CC1`, the “hERG current change (%, negative = inhibition) at 10uM” value is on record as -19.8%.

As to `CC(=O)c1ccc(S(=O)(=O)N2CCN(C(=O)CSc3ccc(F)cc3)CC2)cc1`, the “hERG current change (%, negative = inhibition) at 10uM” value is listed as 11.7%.

For `O=C(COC(=O)/C=C/c1cccc(C(F)(F)F)c1)NCc1ccco1`, the “hERG current change (%, negative = inhibition) at 10uM” value was found to be 13.5%.

`COc1ccc(C(=S)N2CCCC2)cc1OC`: the “hERG current change (%, negative = inhibition) at 10uM” value is 2.36%.

As for `CCN1CCN(C(=O)c2sc3nc(C)nc(N4CCC(C)CC4)c3c2C)CC1`, the “hERG current change (%, negative = inhibition) at 10uM” value is recorded as -8.16%.

As to `Cc1cc(C)cc(C(=O)NC(CC(N)=O)c2ccc(NCCN3CCCC3)c([N+](=O)[O-])c2)c1` (stereo not drawn), the “hERG current change (%, negative = inhibition) at 10uM” value is given as 10.5%.

On to `CC(OC(=O)c1ccc(-c2ccc(O)cc2)cc1)C(=O)NC1CCCCC1C` (stereo not drawn), for which the “hERG current change (%, negative = inhibition) at 10uM” value is -6.35%.

With `Cc1cc(N2CCCC2)n2nc(C)nc2n1`, the “hERG current change (%, negative = inhibition) at 10uM” value is -11.8%.

As to `CCOc1ccc(CN(CCO)CCO)cc1[N+](=O)[O-].Cl`, the “hERG current change (%, negative = inhibition) at 10uM” value is on record as -62.9%.

`COc1ccc(NC(=O)Cc2nnc(SCC(=O)NC3CCCC3)n2C)cc1`: the “hERG current change (%, negative = inhibition) at 10uM” value was 15.3%.

In the case of `CN(CCNC(=O)C1CCN(S(=O)(=O)c2cnc[nH]2)CC1)Cc1ccccc1`, the “hERG current change (%, negative = inhibition) at 10uM” value is recorded as 12.6%.

In the case of `CS(=O)(=O)c1ccc(-c2cccc(NC(=O)COc3ccccc3)c2)nn1`, the “hERG current change (%, negative = inhibition) at 10uM” value is recorded as -3.45%.

Regarding `O=C(NCc1ccccc1)C1CCCN(S(=O)(=O)c2ccc(Br)cc2)C1` (stereo not drawn), the “hERG current change (%, negative = inhibition) at 10uM” value is recorded as 23.4%.

Take `COc1cc(OC)c2ccc(=O)oc2c1C(CCN1CCCC(C)C1)c1ccc2c(c1)OCO2` (stereo not drawn): the “hERG current change (%, negative = inhibition) at 10uM” value is recorded as -61%.

Take `O=C(c1cc(F)ccc1F)C1CCCN(Cc2ccc3nonc3c2)C1` (stereo not drawn): the “hERG current change (%, negative = inhibition) at 10uM” value came out at -12%.

On to `COc1ccc(C2c3ccc4ccccc4c3Oc3ncn(CCCO)c(=N)c32)cc1OC` (stereo not drawn), for which the “hERG current change (%, negative = inhibition) at 10uM” value is recorded as -62.3%.

As for `COC(=O)c1cc2n(n1)CCN(Cc1ccc(C)cc1)C2=O`, the “hERG current change (%, negative = inhibition) at 10uM” value is recorded as 1.46%.

For `COc1ccc(CN2CCCC(C(=O)c3ccc(Cl)cc3)C2)cc1Cn1cncn1` (stereo not drawn), the “hERG current change (%, negative = inhibition) at 10uM” value is reported as -78%.

On to `Fc1cccc(NC(=S)NCCCN2CCOCC2)c1`, for which the “hERG current change (%, negative = inhibition) at 10uM” value is -0.1%.

Consider `COc1ccc(S(=O)(=O)N2CCOCC2)cc1NC(=O)COc1ncnc2ccccc12`, for which the “hERG current change (%, negative = inhibition) at 10uM” value worked out at 6.62%.
